pCIP destab: p/CIP protein destabilization | decrease of EGFP signal, % at 10 µM | F442A p/CIP-EGFP cells, EGFP fluorescence, 16 h | Q05BA5 | AID 1984 | actives 0.01% (n = 290,000);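 active means EGFP signal decrease of at least 30% at 10 µM or well 3 SD below plate mean, unless failing retest; inactive means the rest, including hits failing retest or dose response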
NadD block: blocks S. aureus nicotinate mononucleotide adenylyltransferase; purified NadD enzyme, colorimetric absorbance read-out; inhibition, % at 20 µM; actives 0.78% (n = 360,000); AID 602399; in the data active means inhibition above about 26%
UBC9 SUMO inh: inhibitors of human SUMOylation (UBC9); inhibition, % at 35 µM; HTRF SUMOylation assay, SAE1/SAE2 + UBC9, in vitro; AID 2006; P63279; actives 0.36% (n = 290,000); in the data active means inhibition above about 50%, passing the limit was not always enough
PHOSPHO1 inh: blocks human PHOSPHO1 phosphatase activity; recombinant PHOSPHO1, absorbance phosphatase assay; inhibition, % at 13.3 µM; actives 1.1% (n = 290,000); in the data active means inhibition above about 60%
Large screens that a line does not name were inactive. Most compounds without a hit are left out; they make up all but 1.8% or so of the library.

CCOc1ccc2nc(NC(=S)N(C)C)sc2c1	PHOSPHO1 inh 91
C[C@@H]1CN([C@@H](C)CO)C(=O)CCCn2cc(nn2)CO[C@H]1CN(C)C(=O)Oc1ccccc1	none (no result: pCIP destab, UBC9 SUMO inh, PHOSPHO1 inh)
C[C@@H](NC(=O)[C@@H]1CCCN1C(=O)[C@@H]1CCCN1C(=O)c1ccccc1)c1ccccc1	none (no result: pCIP destab, UBC9 SUMO inh, PHOSPHO1 inh)
Cc1ccc(O)c(NC(=O)c2ccc3c(c2)C(=O)N(Cc2cccnc2)C3=O)c1	PHOSPHO1 inh 63
O=C(CSc1nncn1-c1ccccc1)Nc1ccc(N2CCOCC2)cc1	PHOSPHO1 inh 86.9
O=C1NC(=Nc2ccc3ccccc3c2)S/C1=C/c1ccco1	NadD block 34 (no result: UBC9 SUMO inh)
N#Cc1c(Cl)nc(SCc2ccccc2)nc1-c1ccccc1	PHOSPHO1 inh 96 (no result: NadD block)
CCOC(=O)CCC(NC(=O)c1ccccc1C(=O)NC(CCC(=O)OCC)C(=O)OCC)C(=O)OCC (centres undefined)	PHOSPHO1 inh 65
CC(C)(C)c1ccc(C(=O)N2CCC2(C)C(=O)Nc2cccc3ncccc23)cc1 (centres undefined)	none (no result: pCIP destab, UBC9 SUMO inh, PHOSPHO1 inh)
Cc1ccc(-n2nc3cc(C)c(N)cc3n2)cc1	none
N=c1sccn1CC(=O)Nc1cccc(Oc2ccccc2)c1	none
CC(C)C[C@H]1CN([C@@H](CC(C)C)CN2CCCC2CN2C(=S)NC[C@@H]2Cc2ccccc2)C(=S)N1CC1CCCCC1 (some centres undefined)	none (no result: pCIP destab, UBC9 SUMO inh, PHOSPHO1 inh)
Cc1ccc(NS(=O)(=O)c2ccc(Cl)c(N=Nc3c(O)[nH]c(=O)[nH]c3=O)c2)cc1Cl	NadD block 31 (no result: pCIP destab, UBC9 SUMO inh, PHOSPHO1 inh)
O=C(/C=C/c1ccco1)NC(=S)Nc1ccc(C(=O)O)cc1	none
COc1cc(C=CC(=O)N2CCN(CC(=O)N3CCCC3)CC2)cc(OC)c1OC	none (no result: pCIP destab, UBC9 SUMO inh, PHOSPHO1 inh)
C=CCOc1cccc(CNCc2ccncc2)c1	none
CCOc1cc(CNCC(O)c2ccccc2)cc(Cl)c1OC (centres undefined)	PHOSPHO1 inh 62
CC(C)(C)OC(=O)NCCC(=O)Oc1ccc2ccc(=O)oc2c1	none
O=C1NC[C@H](CCCCN2C[C@H](Cc3ccc(O)cc3)N(CCc3ccc(O)cc3)C(=O)C2=O)N(CCc2ccc(O)cc2)C1=O	none (no result: pCIP destab, UBC9 SUMO inh, PHOSPHO1 inh)
S=c1[nH]nc(-c2ccco2)n1/N=C/C=C/c1ccccc1	PHOSPHO1 inh 63.3
Cc1cnc(C(=O)OCc2cc(=O)n3c(C)cccc3n2)cn1	none (no result: pCIP destab, UBC9 SUMO inh, PHOSPHO1 inh)
COc1ccc(C#CC2=CC(=O)CC(C)(C)C2)cc1	none (no result: pCIP destab, UBC9 SUMO inh, PHOSPHO1 inh)
Cc1ccc(Cl)cc1Nc1nc(-c2sc(NC(=O)c3cccc(Cl)c3)nc2C)cs1	none (no result: NadD block)
Cc1ccc(N(CC(=O)N/N=C/c2cc(C)n(-c3ccccc3C)c2C)S(C)(=O)=O)cc1	pCIP destab 22
N#Cc1ccc(-c2csc(NNC(=O)c3ccccc3)n2)cc1	none
O=C(NNC(=O)c1cc(S(=O)(=O)N2CCOCC2)ccc1Cl)c1ccc(F)cc1	none (no result: pCIP destab, UBC9 SUMO inh, PHOSPHO1 inh)
CCn1c(COc2ccccc2C)nnc1SCC(=O)CC(=O)Nc1ccccc1	PHOSPHO1 inh 69
CC1(C)Cc2c(sc3ncn4c(=S)[nH]nc4c23)CO1	PHOSPHO1 inh 68
CCOc1ccccc1-c1c2cc(O)c(=O)cc-2oc2cc(O)c(O)cc12	none
COC(=O)c1ccc(=O)n(Cc2ccco2)c1	none
O=C(N/C(=C\c1ccc(Cl)cc1)C(=O)N1CCOCC1)c1ccc([N+](=O)[O-])cc1	PHOSPHO1 inh 80
Cc1nc(NC(=O)C(C)(C)C)sc1-c1csc(N)n1	none (no result: pCIP destab, UBC9 SUMO inh, PHOSPHO1 inh)
C/C(=N\Nc1ccc(C(=O)c2c(C)cc3ccccn23)cc1[N+](=O)[O-])c1ccc(O)cc1	NadD block 35.7
COC(=O)Nc1sc2c(c1C(N)=O)CCCCCC2	PHOSPHO1 inh 69.2
CC(C)N1CCC1(C)C(=O)Nc1ccccc1OC(F)F (centres undefined)	none (no result: pCIP destab, UBC9 SUMO inh, PHOSPHO1 inh)
CC(C)c1nnc(NC(=O)CN2C(=O)c3ccccc3C2=O)s1	PHOSPHO1 inh 89.1
Cc1ccc(C(=O)NNC(=S)NC(=O)COc2ccccc2)cc1	PHOSPHO1 inh 96.9
CCn1cc(/C=C(\NC(=O)c2ccccc2F)C(=O)NCCN2CCOCC2)c2ccccc21	PHOSPHO1 inh 64.9
O=C(CN1CCN(S(=O)(=O)c2ccc(F)cc2)CC1)NC1CCCC1	PHOSPHO1 inh 60.6
CCC(=O)c1ccc(OC(C)C(=O)NC2(C#N)CCCCC2)cc1 (centres undefined)	none
CCOC(=O)/C(C(N)=NCC(C)C)=C(/O)c1ccccc1	PHOSPHO1 inh 61.1
COc1ccc(C(=O)NC(=S)NCc2ccccc2)cc1	PHOSPHO1 inh 62
CN(C)C(=O)c1cn(-c2ccccc2)nc1-c1cccs1	none
N=c1c(C(=O)NCc2ccco2)cc2c(=O)n3ccccc3nc2n1Cc1ccc(Cl)cc1	none
Clc1ccc(-c2nn3c(C4COc5ccccc5O4)nnc3s2)cc1 (centres undefined)	PHOSPHO1 inh 92.1
Cc1ccccc1NNC(=O)C(=O)NNc1ccccc1C	PHOSPHO1 inh 68
CCOC(=O)N1CCN(S(=O)(=O)c2ccc(C(=O)N(CCCN(C)C)c3nc4ccc(CC)cc4s3)cc2)CC1	none
CC(CC(=O)Nc1nnc(C(C)(C)C)s1)c1ccccc1 (centres undefined)	none
ClC(Cl)(Cl)C1=NCc2nnn(Cc3ccccc3)c2N1	none (no result: pCIP destab, UBC9 SUMO inh, PHOSPHO1 inh)
CCOC(=O)c1sc2nc3n(c(=O)c2c1C)CCC(C)CC3 (centres undefined)	PHOSPHO1 inh 78
CC(=O)N1N=C(c2ccncc2)OC12CCCCC2	PHOSPHO1 inh 62
c1cn2c(-c3ccc(N4CCOCC4)cc3)cncc2n1	none (no result: pCIP destab, UBC9 SUMO inh, PHOSPHO1 inh)
COC(=O)c1ccc2nc(NC(=O)CN3C(=O)CCC3=O)sc2c1	PHOSPHO1 inh 71
Cc1ccc(S(=O)(=O)c2c(N)n(Cc3ccco3)c3nc4ccccc4nc23)cc1C	NadD block 47
Cc1cc(C)nc(NC(=O)c2ccc(Br)cc2)n1	none
CCCCn1c(CCn2nc(C)c(Br)c2C)n[nH]c1=S	PHOSPHO1 inh 89.8
Cc1ccc(NCc2nnc(SCC(=O)Nc3ncc(C)s3)n2Cc2ccco2)c(C)c1	PHOSPHO1 inh 73
COc1ccc(/C=C/C(=O)NC(=S)NNC(=O)Cc2cccs2)cc1OC	PHOSPHO1 inh 98
CCOc1ccccc1CN1CCN(Cc2cn(C)nc2-c2ccccc2)CC1CCO (centres undefined)	PHOSPHO1 inh 60.1
CC1(c2ccc(Cl)c(Cl)c2)NC(=S)N2C1NC(=S)N2c1ccccc1 (centres undefined)	PHOSPHO1 inh 89
Cc1cccc(N=C2NC(=O)S/C2=C\c2ccco2)c1	none
S=c1[nH]nc(-c2ccco2)n1-c1cccc2ccccc12	none
CC1(C(=O)CSc2ncn[nH]2)CCC(=O)O1 (centres undefined)	PHOSPHO1 inh 93 (no result: NadD block)
Cc1ccc(C(=O)NC(=S)NNS(=O)(=O)c2ccccc2)cc1	PHOSPHO1 inh 62.4
CC(=O)Nc1ccc(S(=O)(=O)NCCc2cc3ccc(C)c(C)c3[nH]c2=O)cc1	PHOSPHO1 inh 63
CCc1cc(-c2nnn(CCC3COCCO3)c2CC)cc(CC)c1-c1cn(Cc2ccc3ccccc3c2)nn1 (centres undefined)	none (no result: pCIP destab, UBC9 SUMO inh, PHOSPHO1 inh)
C/C=C/Cn1c(SC)nc2c1c(=O)[nH]c(=O)n2C	PHOSPHO1 inh 71
CCc1ccccc1S(=O)(=O)Cc1ccc(C(=O)NC2CCCC2)o1	none
